Screens (PubChem BioAssay)
NOMO-1 viab: NOMO-1 AML cell viability reduction, primary screen, STK33 inhibitor project, CellTiter-Glo luminescence; NOMO-1 AML viability, 72 h; inhibition, % (no concentration beside the values); actives 7.5% (n = 37,000); in the data active = inhibition above about 80%; inconclusive = no clear call, values can overlap the other calls
PD-1 reversal: activators reversing PD-1 mediated T-cell inhibition, primary screen, luminescence, primary human CD4 T cells, PD-L1 beads; CellTiter-Glo 96 h; activation, % (test concentration not listed); 29,000 tested, under 10 active; call rule not given here
STK33 inh: STK33 kinase inhibitors, primary screen, biochemical, luminescence, ADP-Glo, MBP substrate; AID 2322, 2010; inhibition, % at 12.5 µM; Serine/threonine-protein kinase 33 (Homo sapiens), Q9BYT3; actives 0.44% (n = 27,000); in the data active = inhibition above about 20%; inconclusive = no clear call, values can overlap the other calls
Target sequence (Q9BYT3 whole entry, looked up): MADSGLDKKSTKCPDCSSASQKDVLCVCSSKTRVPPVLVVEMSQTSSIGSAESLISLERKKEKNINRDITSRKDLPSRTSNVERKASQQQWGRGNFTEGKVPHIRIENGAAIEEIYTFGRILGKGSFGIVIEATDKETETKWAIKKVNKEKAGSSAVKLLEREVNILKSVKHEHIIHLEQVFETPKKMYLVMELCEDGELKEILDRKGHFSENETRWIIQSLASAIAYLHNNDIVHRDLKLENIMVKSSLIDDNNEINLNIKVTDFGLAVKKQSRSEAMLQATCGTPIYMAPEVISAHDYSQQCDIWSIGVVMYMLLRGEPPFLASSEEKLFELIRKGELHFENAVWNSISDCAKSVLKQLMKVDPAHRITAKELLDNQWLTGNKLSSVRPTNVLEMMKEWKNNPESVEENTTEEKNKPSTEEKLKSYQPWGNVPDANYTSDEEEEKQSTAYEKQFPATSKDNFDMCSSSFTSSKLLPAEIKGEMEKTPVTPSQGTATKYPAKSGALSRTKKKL
A number is an active result; – = inactive; ? = inconclusive; · = not tested or not shown. This excerpt belongs to a sample that is enriched for hits.

SMILES	NOMO-1 viab	PD-1 reversal	STK33 inh
N#CCC(=O)N=Cc1ccc(Cl)cc1Cl	–	–	·
COc1ccc(CN(C)C[C@H]2Oc3c(NC(=O)Nc4ccc(C(F)(F)F)cc4)cccc3C(=O)N([C@H](C)CO)C[C@@H]2C)cc1	94.3	–	·
Cc1ccc(S(=O)(=O)Nc2cccc3c2O[C@H](CN(C)Cc2ccc(Oc4ccccc4)cc2)[C@@H](C)CN([C@H](C)CO)C3=O)cc1	98.7	–	·
C[C@@H]1CN([C@H](C)CO)C(=O)c2cccc(NC(=O)C3CC3)c2O[C@@H]1CN(C)Cc1ccc2c(c1)OCO2	–	–	·
C[C@@H]1CCCCO[C@H](CN(C)CC2CCCCC2)[C@@H](C)CN([C@H](C)CO)C(=O)c2cc(NS(=O)(=O)c3ccc(Cl)cc3)ccc2O1	?	–	–
CCC(=O)NC(c1ccco1)c1cc(Cl)c2cccnc2c1O (stereo not drawn)	126	–	·
COc1c(Cl)cc(C(=O)Nc2sc3c(c2C(=O)NC2CCS(=O)(=O)C2)CCC(C)C3)cc1Cl (stereo not drawn)	–	–	–
O=S(=O)(c1cccc2cnccc12)N1CCCNCC1	–	–	41
COc1cc2c(cc1OC)C1(CCCC1)CN(C(=O)c1cc(Br)ccc1OC)C2	–	–	·
COc1ccc(C)cc1CN1CCC(CNC(=O)Nc2cc(Cl)ccc2C)CC1	122	–	–
O=C(CC1(O)C(=O)N(Cc2ccc(Cl)cc2)c2ccc(Cl)cc21)c1ccccn1 (stereo not drawn)	115	·	–
Clc1cc2c(c(C[n+]3ccccc3)c1)OCOC2	–	–	·
C[C@H]1CN([C@@H](C)CO)C(=O)Cc2cc(NS(=O)(=O)c3ccc(F)cc3)ccc2O[C@@H]1CN(C)Cc1ccc(C(F)(F)F)cc1	90	·	–
CSc1ccccc1NC(=O)CN(c1cccc(Cl)c1Cl)S(C)(=O)=O	–	·	–
O=C(CCN1C(=O)c2ccc([N+](=O)[O-])cc2C1=O)Nc1cccc(I)c1	–	–	–
C[C@@H]1CN([C@H](C)CO)C(=O)Cc2cc(NS(=O)(=O)c3ccc(F)cc3)ccc2O[C@H]1CN(C)Cc1ccccc1	–	·	–
C[C@H]1CN([C@@H](C)CO)C(=O)c2cccc(NC(=O)Nc3ccc4c(c3)OCO4)c2O[C@@H]1CN(C)Cc1ccc2c(c1)OCO2	–	·	·
COC(=O)c1cccc(C(=O)Nc2ccc(F)cc2)n1	?	–	·
CS(=O)(=O)N(CC(=O)NC1CCCCC1)c1ccc(Cl)cc1Cl	–	–	–
Oc1c(C(Nc2ccccn2)c2ccccn2)cc(Cl)c2cccnc12 (stereo not drawn)	112	·	–
C[C@@H]1CN([C@@H](C)CO)C(=O)c2cc(NC(=O)Cc3cn(C)c4ccccc34)ccc2O[C@@H]1CN(C)Cc1ccc(C(=O)Nc2ccccc2N)cc1	99	–	·
FC(F)(F)C1CCN(c2ncccc2NC(=S)Nc2ccc(Cl)cc2)CC1	–	–	·
COc1ccccc1NC(=O)c1cnc(Nc2nc3ccccc3s2)nc1C	–	·	–
c1ccc(-n2c(SCc3nc4ccccc4[nH]3)nnc2-c2cnccn2)cc1	–	–	–
Cc1ccc(C)c(NC(=O)CSc2n[nH]c(-c3ccccc3)n2)c1	–	–	–
SMILES	NOMO-1 viab	PD-1 reversal	STK33 inh
CC1(C)CC(=O)C2=C(C1)NC(SCC(=O)Nc1ccccc1)=C(C#N)C2c1ccco1 (stereo not drawn)	–	–	–
CN(C1CCCCC1)S(=O)(=O)c1ccc(N)cc1	–	–	·
COc1ccc([Si](C)(C)[C@H]2[C@H](CC(=O)N3Cc4ccccc4C[C@H]3CO)O[C@@]3(C(=O)N(C)c4c(Br)cc(C)cc43)[C@@H]2C)cc1	·	·	–
C=C1C(=O)O[C@H]2C1CCC(C)=C1C(=O)C=C(C)[C@@]12O (stereo partly drawn)	106	–	–
COc1cc(OC)c(C2=NOC(C(=O)NCc3ccco3)C2)cc1Cl (stereo not drawn)	129	–	–
CCOc1c(Cl)cc(CNCc2ccccn2)cc1OC	–	·	–
COc1ccc(S(=O)(=O)N(C)C[C@@H]2Oc3c(NC(=O)Nc4ccc(C(F)(F)F)cc4)cccc3C(=O)N([C@@H](C)CO)C[C@H]2C)cc1	–	–	·
